These results are taken from PubChem BioAssay AID631 (The Scripps Research Institute Molecular Screening Center, 2007).

Out of some 200,000 compounds screened, about 810 (0.41%) were called active. Cut-off read from the data, not from the text of the source: active = activation above about 19%; inactive = the rest. For the sample, actives were picked, then their nearest neighbours and some compounds at random.

The assay deals with Peroxisome proliferator-activated receptor gamma (Homo sapiens) (UniProt P37231). The experiment in a line: PPARgamma agonists recruiting SRC-1 coactivator, primary screen, biochemical (AID 631).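 Note: 0% = DMSO and 100% = reference agonist.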 To be noted: PPARgamma-SRC-1 coactivator recruitment biochemical assay; at 8 µM; hits give high values.
Peroxisome proliferator-activated receptor gamma (Homo sapiens), sequence (P37231 whole entry, looked up): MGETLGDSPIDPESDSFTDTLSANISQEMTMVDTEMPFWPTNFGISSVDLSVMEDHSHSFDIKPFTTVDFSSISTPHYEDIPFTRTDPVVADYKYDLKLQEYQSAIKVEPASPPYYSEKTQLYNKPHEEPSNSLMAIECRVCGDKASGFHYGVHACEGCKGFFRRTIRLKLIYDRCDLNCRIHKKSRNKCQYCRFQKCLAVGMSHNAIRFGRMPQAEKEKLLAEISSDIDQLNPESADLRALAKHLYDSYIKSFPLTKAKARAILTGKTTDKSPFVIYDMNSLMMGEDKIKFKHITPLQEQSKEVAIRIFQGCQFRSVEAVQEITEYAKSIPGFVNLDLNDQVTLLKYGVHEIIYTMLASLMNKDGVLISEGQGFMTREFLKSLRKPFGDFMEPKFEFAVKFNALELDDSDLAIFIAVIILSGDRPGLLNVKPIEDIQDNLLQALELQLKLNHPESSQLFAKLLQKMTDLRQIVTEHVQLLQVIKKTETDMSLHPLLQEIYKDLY
Consider `Cn1c(=O)cc(SCC(=O)N2CCCC2)c2cc(Cl)ccc21`, for which the activation was 53.4% (active).

As for `CC(C)(C)CC(=O)Nc1nnc(SCC(=O)NCc2cccs2)s1`, the activation was 10.6% (inactive).

`Cc1ccc(-c2ccc(/C=C(\C#N)C(N)=S)o2)c([N+](=O)[O-])c1`: the activation was 22.9% (active).

In the case of `Cc1cccc2cc(C#N)c(N3CCCC3)nc12`, the activation is 7.6% (inactive).

For the compound `CC(Sc1cccc[n+]1[O-])C(=O)Nc1cccc(S(=O)(=O)N2CCOCC2)c1` (centres undefined), the activation is -5.3% (inactive).

Regarding `Nc1nc(SCC(=O)NCCN2CCOCC2)nc2sc3c(c12)CCC3`, the activation was 6% (inactive).

For the compound `CCOC(=O)Cc1csc(SCC(=O)NC(C)C23CC4CC(CC(C4)C2)C3)n1` (centres undefined), the activation was -9% (inactive).

For the compound `CC(C)NC(=O)CSc1ccccc1C(=O)NCc1ccc2c(c1)OCO2`, the activation was -1.4% (inactive).

Regarding `Cc1cnc(C(=O)N2CCCC(C(=O)c3ccc(C(F)(F)F)cc3)C2)cn1` (centres undefined), the activation is 5.6% (inactive).

For the compound `CC(=O)c1ccc(S(=O)(=O)N2CCN(c3nc4c(C)c(C)ccc4cc3C#N)CC2)cc1`, the activation was 27.9% (active).

With `CN(CCc1cnn(C)c1)Cc1cn(C)nc1-c1ccccc1F`, the activation was -5.8% (inactive).

As for `O=C(CSCc1ccc(Cl)cc1)N1CCCCC1`, the activation is 2% (inactive).

Take `CSc1nc2nc(-c3cccc(C(F)(F)F)c3)ccn2n1`: the activation was 3.3% (inactive).

Regarding `O=C1CCCN1CCCNC(=S)Nc1ccc(F)c(Cl)c1`, the activation was -5.5% (inactive).

For the compound `O=C(O)Cc1sc(-c2ccc(C(=O)O)cc2)nc1-c1ccccc1`, the activation is 12.4% (inactive).

Turning to `O=C(O)/C=C\C(=O)Nc1ccc(OCc2ccccc2)cc1`, the activation was 5.5% (inactive).

For the compound `O=C(O)c1ccc(N/N=C/c2ccc3ncccc3c2)cc1`, the activation is 7.5% (inactive).

As for `Cc1nc(-c2ccccc2)sc1C(=O)/C=C/c1ccccc1`, the activation was -1.9% (inactive).

In the case of `CCn1c(=O)cc(SCC(=O)NCCC2=CCCCC2)c2ccccc21`, the activation is 13.8% (inactive).

With `Nc1ccc(Nc2ccccc2)cc1`, the activation is 20.9% (active).

`Cc1cccc(C)c1NC(=O)C1(C)c2cccc[n+]2CC(=O)N1Cc1cccs1` (centres undefined): the activation was -2.9% (inactive).

`O=C(O)c1ccn(COc2ccc(Br)cc2)n1`: the activation was 7.4% (inactive).

As to `O=C1CCC(=O)N1c1ccc(NCCc2ccccc2F)c([N+](=O)[O-])c1`, the activation is 9% (inactive).

For `C=CCN(CC=C)CCOc1ccccc1[N+](=O)[O-]`, the activation is 2.5% (inactive).

On to `Cc1ccc(-c2cc(C(=O)NCc3cn(C)nc3C)c3cc(Br)ccc3n2)cc1`, for which the activation is 22.7% (active).

Take `Cc1cc(C)cc(C(=O)N(CCc2ccccc2)C2=CC3CCC(C2)N3C)c1` (centres undefined): the activation was -4.8% (inactive).

Turning to `CCOC(=O)C1CCN(C(=O)CSc2cc(=O)n(C)c3ccccc23)CC1`, the activation is 49.8% (active).

Take `CNC(=O)c1[nH]cnc1C(=O)N[C@@H](CC(C)C)C(=O)OC(C)(C)C`: the activation is 5.5% (inactive).

Take `CCN1CCN(c2cc3nc(C)n(Cc4ccccc4)c(=O)c3cc2NC(=O)c2ccccc2F)CC1`: the activation is 3.9% (inactive).

As for `COc1cc(C2C(C(=O)c3ccc(C)o3)=C(O)C(=O)N2Cc2cccnc2)ccc1O` (centres undefined), the activation is -0.3% (inactive).

As to `O=C(/C=C/Nc1ccccc1OC(F)(F)F)C(F)(F)F`, the activation was -4.7% (inactive).

As to `COc1ccc(Nc2nc(=O)[nH]nc2C)cc1`, the activation was 5.2% (inactive).

With `Cc1cc(NC(=O)COC(=O)COc2ccc(Cl)cc2C)c([N+](=O)[O-])cc1C`, the activation was -2.9% (inactive).

In the case of `Cc1ccc(Cc2cnc(NC(=O)/C(C#N)=C/c3ccc(-c4cccc([N+](=O)[O-])c4)o3)s2)cc1`, the activation is 2.6% (inactive).

Consider `Cc1ccccc1-c1n[nH]c(=S)n1C`, for which the activation was 3.3% (inactive).

With `Cc1nc(-c2ccccc2)sc1-c1nc(-c2ccccc2)ncc1S(=O)(=O)c1ccccc1`, the activation was 19.3% (active).

For `CC1CN(CCCOc2ccccc2-c2ccccc2)CC(C)O1` (centres undefined), the activation is 6.7% (inactive).

With `COC(=O)c1ccc(S(=O)(=O)c2ccc(C(=O)OC)s2)s1`, the activation was 26.8% (active).

In the case of `O=C(NCCCN1CCN(c2ccc(F)cc2)CC1)Nc1ccc([N+](=O)[O-])cc1`, the activation is 11.9% (inactive).

As to `Cc1ccc2nc(-c3cccc(Br)c3)cc(C(=O)Nn3cnnc3)c2c1`, the activation is -0.9% (inactive).

For the compound `CC(=O)Oc1ccc2c(C)c(CC(C)O)c(=O)oc2c1` (centres undefined), the activation was -0.8% (inactive).

For `CCOc1cc(C2C(C(=O)OC(C)C)=C(C)NC3=C2C(=O)CCC3)cc([N+](=O)[O-])c1O` (centres undefined), the activation is -1% (inactive).

As for `COc1ccc(CCN=C2SCC(=O)N2Cc2ccccc2)cc1OC`, the activation was -0.6% (inactive).

Take `CCCc1nnc(NC(=O)c2cccs2)s1`: the activation was -1.6% (inactive).

As for `Cc1cc(C)c2cc(CN(Cc3cccs3)Cc3nnnn3CC3CCCO3)c(=O)[nH]c2c1` (centres undefined), the activation is 23.5% (active).

For the compound `CCn1c(CNC(=O)c2ccco2)nnc1SCC(=O)Nc1cccc(F)c1`, the activation was 1.6% (inactive).

As for `CCC(C)(C)NC(=O)C(c1ccccn1)N(C(=O)c1csnn1)c1ccccc1` (centres undefined), the activation was 3.1% (inactive).

Take `Cc1cccc2nc(CSc3nc4[nH]ncc4c(=O)n3-c3cccc(Cl)c3)cc(=O)n12`: the activation was 3.8% (inactive).

Turning to `O=C(Oc1ccc([N+](=O)[O-])cc1)c1ccc(Cl)c(S(=O)(=O)N2CCCCC2)c1`, the activation is -9.6% (inactive).

As to `COc1cccc(NC(=S)NC(=O)c2c(Cl)c(C)nn2C)c1`, the activation was 30.8% (active).

With `Cc1ccc(C(=O)NCC(=O)O)cc1S(=O)(=O)N1CCCCC1`, the activation is 2.2% (inactive).

For the compound `CC(C)NC(=O)NC(=O)CSc1nnc(-c2ccccc2F)n1N`, the activation was 1.8% (inactive).

Regarding `Cc1n[nH]c(=S)n1/N=C/c1ccc(Br)o1`, the activation is 7.5% (inactive).

For `Cc1nnc(SCCCCSc2nnc(C)c(=O)[nH]2)[nH]c1=O`, the activation was 4.2% (inactive).

On to `CC(=O)Nc1ccc(OCC(=O)NCc2ccc(C)cc2)cc1`, for which the activation was -5.7% (inactive).

Turning to `O=C(C1CCN(C2CCN(Cc3cccc4c3OCO4)CC2)CC1)N1CCOCC1`, the activation was 1.6% (inactive).

Turning to `CNC(=S)Nc1ccc([N+](=O)[O-])cc1`, the activation is 7.4% (inactive).

Turning to `COc1cccc(NC(=S)NCc2ccccn2)c1`, the activation is 2.4% (inactive).

Turning to `Cc1ccc(-c2nc(C)sc2CC(=O)O)cc1`, the activation is -2% (inactive).

As for `COc1ccc(NS(=O)(=O)c2ccc(O)c(C(=O)OCC(=O)NC3CCCCC3)c2)cc1`, the activation was 4.7% (inactive).

Regarding `COc1cc(C2CC(=O)N3CN(Cc4ccccc4)CSC3=C2C#N)ccc1OCc1ccccc1` (centres undefined), the activation was 19% (active).

Consider `COc1ccccc1C1/C(=C(/O)c2ccc(C)cc2)C(=O)C(=O)N1Cc1ccco1` (centres undefined), for which the activation was 10.8% (inactive).

Take `Cc1ccc(C(=O)Cc2nnc(C)s2)cc1`: the activation was -2.5% (inactive).

`CC(=O)n1c(C=Nc2ccccc2)c(O)c2ccccc21`: the activation was 22.7% (active).

For `CC(C)C(NC(=O)C1CCC(C(C)(C)C)CC1)C(=O)NCCCN1CCCCC1` (centres undefined), the activation was 13.2% (inactive).

`Cc1ccc(OCC(=O)Nc2ccc(-c3nc4ncccc4o3)cc2)cc1`: the activation is 19.5% (active).

For `COC(=O)c1[nH]c2ccccc2c1NS(=O)(=O)c1ccc(OC)cc1OC`, the activation was 6.1% (inactive).

As to `Cc1ccc(OCC(=O)Nc2ccc(S(=O)(=O)Nc3ccccn3)cc2)cc1`, the activation is 2.2% (inactive).

In the case of `Cc1ccc(C(=O)Nc2nnc(-c3cccs3)s2)cc1C`, the activation is 21.8% (active).

For the compound `CC(=O)Nc1ccc(CN2CCN(Cc3ccc(F)c(F)c3)C(CCO)C2)cc1` (centres undefined), the activation is 3.4% (inactive).

As to `COc1ccc(OC)c(C(=O)CSc2nnc(-c3cccs3)o2)c1`, the activation is 11.4% (inactive).

As to `COc1ccc(-c2ccc(CNCCCN3CCOCC3)o2)cc1Cl`, the activation is 10.2% (inactive).

As for `Cc1nn2cc(-c3ccc(Cl)cc3)cnc2c1Br`, the activation is 9.4% (inactive).

As to `COc1ccc(-n2c(C)cc(C(=O)COC(=O)c3cc(OC)c(OC)cc3NC(=O)c3cccs3)c2C)cc1`, the activation was 8.5% (inactive).

With `CCOc1cccc(C(=O)Nc2nnc(-c3cccs3)s2)c1`, the activation is 41.8% (active).

Consider `CCCCn1c(=O)c(C(C)=O)c(O)c2ccccc21`, for which the activation was 0.5% (inactive).

As to `Cc1nn(CC(=O)NCc2ccccn2)c(C)c1[N+](=O)[O-]`, the activation is 5.4% (inactive).

For `COc1ccccc1C1/C(=C(/O)c2ccc(OC(C)C)cc2)C(=O)C(=O)N1c1cc(C)on1` (centres undefined), the activation is 16.5% (inactive).

In the case of `CCN(CC)c1ccc(C(=O)N/N=C(\C)c2cccc(OC)c2)cc1`, the activation was 9.4% (inactive).

As to `CN(C)/C(=N\OC(=O)c1ccccc1)c1nonc1N`, the activation was 2.5% (inactive).

Regarding `Cc1nc2ccccc2cc1OCc1ccc(F)cc1`, the activation was -0.6% (inactive).

`O=C(COc1cccc2ccccc12)Nc1cc(S(=O)(=O)N2CCOCC2)ccc1N1CCOCC1`: the activation is 5.6% (inactive).

Consider `COc1ccc(/C(O)=C2/C(=O)C(=O)N(c3nc(C)c(C)s3)C2c2ccco2)cc1` (centres undefined), for which the activation was 22.1% (active).

For `CC(=O)Nc1ccccc1OC(C)C(=O)N1CCC(C)CC1` (centres undefined), the activation was 3.2% (inactive).

`CSCCC(=O)N1CCCC(CNC(=O)c2ccccc2Cl)C1` (centres undefined): the activation is 6% (inactive).

On to `CCn1ccnc1CN(C)Cc1nc(-c2ccc3c(c2)OCO3)no1`, for which the activation is 3.8% (inactive).

Consider `Cc1cccc(NC(=O)c2ccc3nsnc3c2)c1C`, for which the activation was 4.5% (inactive).

`CC1(C)C(C=C(Cl)Cl)C1C(=O)N(Cc1ccc(Cl)cc1)C1CCS(=O)(=O)C1` (centres undefined): the activation is 1.5% (inactive).

In the case of `Cc1cc(C)c2cc(CN(Cc3nnnn3Cc3ccc(F)cc3)C3CCCC3)c(=O)[nH]c2c1`, the activation is 2.6% (inactive).

`O=C(Nc1ccccc1Cl)c1ccccc1S(=O)(=O)c1ccccc1[N+](=O)[O-]`: the activation is 2.9% (inactive).

Regarding `O=C(NNc1cc(Cl)ccc1Cl)c1cccnc1Cl`, the activation is 5% (inactive).

In the case of `Cc1cccc(NC(=S)N2CCC(O)CC2)c1C`, the activation is 1.3% (inactive).

In the case of `Cc1nn(C)c(C(=O)NNC(=S)NC2CCCCC2)c1Cl`, the activation was -8.4% (inactive).

For the compound `N#C/C(C(=O)N1CCOCC1)=C1/SC(Cc2ccc(F)cc2)C(=O)N1c1ccccc1` (centres undefined), the activation is -4.4% (inactive).

Regarding `CCN(CCCNC(=O)CSc1cc(=O)n(C)c2cc(Cl)ccc12)Cc1ccccc1`, the activation was 55.4% (active).

Turning to `Cc1cc(N2C(=O)C(=O)/C(=C(/O)c3ccc(Cl)cc3)C2c2cccc(Br)c2)no1` (centres undefined), the activation is 20.6% (active).

With `COCCN(C(=O)c1ccccc1F)c1c(N)n(Cc2ccccc2)c(=O)[nH]c1=O`, the activation was -2.5% (inactive).

With `CCCNC(=O)c1c(Cl)cnn1-c1ccc(C)cc1`, the activation was -0.9% (inactive).

For `Cc1nc(SCc2ccc(F)cc2)c([N+](=O)[O-])[nH]1`, the activation was 5.8% (inactive).
